Inconclusive results are not listed. Activity calls are given as the source filed them. Calls follow the shape of the dose curve; as a rule, active = well fitted inhibition curve with a large enough effect; inconclusive = small, poorly fitted or top-dose-only effect; inactive = no such curve, though single readings can be large or run the other way.
What follows are compounds tested against Cytochrome P450 3A4 (Homo sapiens) (UniProt P08684) (assay: qHTS Assay for Inhibitors and Substrates of Cytochrome P450 3A4 (AID 884; also: nearly all actives have a fitted effect of over 50% in size)). Settings: recombinant CYP3A4, Luciferin-PPXE luminescence; series mostly up to 57.1 µM; activity change, negative = inhibition: at the top concentration.
Sequence of Cytochrome P450 3A4 (Homo sapiens) (P08684 whole entry, looked up): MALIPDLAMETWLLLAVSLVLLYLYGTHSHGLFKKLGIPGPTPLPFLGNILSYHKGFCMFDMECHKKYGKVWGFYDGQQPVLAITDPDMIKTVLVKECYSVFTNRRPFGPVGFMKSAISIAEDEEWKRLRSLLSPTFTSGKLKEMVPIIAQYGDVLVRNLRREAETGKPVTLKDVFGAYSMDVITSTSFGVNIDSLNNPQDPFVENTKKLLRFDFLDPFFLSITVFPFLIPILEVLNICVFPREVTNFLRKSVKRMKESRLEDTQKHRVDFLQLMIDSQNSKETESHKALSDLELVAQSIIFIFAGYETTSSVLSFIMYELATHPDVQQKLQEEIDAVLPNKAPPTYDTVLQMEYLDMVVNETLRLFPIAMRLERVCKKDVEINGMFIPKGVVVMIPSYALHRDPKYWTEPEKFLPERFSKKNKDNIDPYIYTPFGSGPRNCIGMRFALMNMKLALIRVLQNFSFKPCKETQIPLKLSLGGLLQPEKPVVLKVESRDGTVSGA
Procedure, shortened: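 20 nM human CYP3A4 with 25 uM Luciferin-PPXE (at KM) in 200 mM KPO4, preincubated 10 min with compound; NADPH regeneration started a 60 min RT reaction. Luciferin detected by luminescence, normalized to 57 uM ketoconazole as full inhibition.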
% is scaled to controls: 0 for no effect and ±100 for the full control effect; potency is read from the fitted curve at half-maximal effect.

Activity change, negative = inhibition, inactive:
COC(=O)[C@@H]1C[C@H]2CC[C@H](O)C[C@H]2N1Cc1ccc(N2CCN(C)CC2)cc1 -20.9%
OB(O)c1ccc(Br)cc1 -29.4%
C=CCN1CCc2c(cc(O)c(O)c2Cl)C(c2cccc(C)c2)C1 (configuration not stated) -23.2%
N#Cc1ccc(C23CC4(C2)[C@H](CN(Cc2ccc(C(F)(F)F)cc2)[C@@H]4c2ccccc2)C3c2ccc(C(F)(F)F)cc2)cc1 (some centres not stated) -26.7%
COC(=O)[C@@H]1C[C@@]2(O)[C@@H](O)[C@@H](O)[C@@H](O)C[C@H]2N1C/C=C/c1ccccc1 -37.6%
C[C@@]1(O)C(O)[C@@H](CO)O[C@H]1n1cnc2c(NC3CCCC3)nc(Cl)nc21 (some centres not stated) -29.2%
COC(=O)c1ccc(C23CC4(C2)[C@H](CN(Cc2ccc(C(F)(F)F)cc2)[C@@H]4c2ccccc2)C3c2ccc(Cl)nc2)cc1 (some centres not stated) -28.9%
Cn1c(N)c(C(=O)COC(=O)c2cc(C(F)(F)F)nc3ccccc23)c(=O)n(C)c1=O 9.74%
Cn1c(=O)c(C(=O)COC(=O)c2cc(C(F)(F)F)nc3c(C(F)(F)F)cccc23)c(N)n(Cc2ccccc2)c1=O -27.7%
CCCCCCCCCCCCCCCC(=O)NCCc1ccc(O)c(O)c1 -24.9%
c1ccc(-c2ccc(CN3C[C@@H]4C(c5ccccc5)C5(c6ccccc6)CC4(C5)[C@H]3c3ccccc3)cc2)cc1 (some centres not stated) 7.2%
CN(C)/C=N/c1cc(=O)[nH]c(=O)n1C 7.82%
CN1C[C@@H]2C(c3ccc(C(F)(F)F)cc3)C3(c4ccccc4)CC2(C3)[C@H]1c1ccccc1 (some centres not stated) -28.8%
CCCCCCCCCCCCCCCCCC(=O)NCCc1ccc(O)c(O)c1 -12.8%
OB(O)c1cc2ccccc2o1 -10.3%
O=C(O)/C=C/c1cccc(B(O)O)c1 -21.7%
COC(=O)[C@@H]1C[C@@]2(O)[C@@H](O)[C@@H](O)[C@@H](O)C[C@H]2N1Cc1ccc(C)s1 -12.2%
O=[N+]([O-])c1ccccc1S(=O)(=O)NCC1CCC(CNCC2CCc3ccccc3C2)CC1 (configuration not stated) -1.89%
Cc1cc(C(=O)O)sc1C(N)C(=O)O (configuration not stated) -25.7%
COC(=O)CC1Oc2cc3oc4c5ccccc5oc(=O)c4c3cc2O1 (configuration not stated) -0.639%
CN(C)c1ccc(CNC(=O)[C@@]2(C)C=C[C@@H](Cc3ccccc3)N2C)cc1 -79.9%
Cn1c(=O)c(C(=O)COC(=O)c2cc(-c3ccccc3)nc3ccccc23)c(N)n(Cc2ccccc2)c1=O -23.5%
O=C(Nc1cc(NC(=O)c2ccccc2)c(C(=O)O)cc1C(=O)O)c1ccccc1 -14%
COC(=O)[C@@H]1C[C@@]2(O)[C@H](O)[C@H](O)[C@H](O)C[C@H]2N1Cc1ccc(N2CCOCC2)cc1 -19.1%
COC(=O)c1ccc(C23CC4(C2)[C@H](CN(Cc2ccc(-c5ccccc5)cc2)[C@@H]4c2ccccc2)C3c2ccc(C(F)(F)F)cc2)cc1 (some centres not stated) -24.4%
COC(=O)[C@@H]1C[C@@]2(O)[C@H](O)[C@H](O)[C@H](O)C[C@H]2N1Cc1ccc(C(C)(C)C)cc1 -27.1%
O=Cc1ccc(B(O)O)cc1 -5.49%
CN(C)c1nc(N)c(C(=O)Nc2cccnc2)nc1Cl -45.9%
CN(C)/C=N/c1cc(=O)[nH]c(=O)n1CC1CC1 -3.92%
COC(=O)CC1Oc2cc3oc4c(c3cc2O1)C(=O)CC(C)(C)C4 (configuration not stated) 16.3%

Potency, active:
C/C(CCC(=O)OC[C@@H]1O[C@H](C#Cc2ccccc2)C=C[C@@H]1Oc1ccc(C)cc1)=N/OC[C@@H](O)COCc1ccco1 3.16 µM
C#CCCCO/N=C1/C[C@@H](O)[C@@H](O)[C@@H]2[C@H]3C(=O)N(c4ccc(F)cc4F)C(=O)[C@@H]3CC[C@H]12 3.98 µM
C/C(CCC(=O)OC[C@@H]1O[C@H](C#Cc2ccccc2)C=C[C@@H]1Oc1ccc(C)cc1)=N/OC[C@@H](O)[C@H]1O[C@H]2OC(C)(C)O[C@H]2[C@@H]1O 3.98 µM
CCC1=C2CC[C@H]3C(=O)N(c4ccccc4)C(=O)[C@H]3[C@H]2[C@@]2(Cc3ccccc3)C(=NCCc3c[nH]c4ccccc34)OC(=O)N2C1=O 1.26 µM
CN1C[C@@H]2C(c3ccc(Cl)nc3)C3(c4ccccc4)CC2(C3)[C@H]1c1ccccc1 (some centres not stated) 12.6 µM
COC(=O)[C@@H]1C[C@@H]2CC[C@@H](O)C[C@@H]2N1Cc1ccc(-c2ccccc2)cc1 20 µM
CCC1=C2CC[C@H]3C(=O)N(C)C(=O)[C@H]3[C@H]2[C@@]2(Cc3ccccc3)C(=NCCOC)OC(=O)N2C1=O 10 µM
